Among all 5,900 compounds or so, about 120 (2%) were called active. Rule as the data show it: active = percent response mostly above about 71% (no sharp cut-off); inactive = mostly below about 38%. These entries were drawn from the full list.
test system: MEKK2 (MAP3K2) mutant PB1 domain binding MEK5, human; assay: mutant MEKK2 PB1-MEK5 binding signal retest – biochemical, single concentration, multiplex bead flow cytometry, confirmation (AID 1893); conditions: Alexa488-MEK5 binding to MEKK2 mutant, at 10 µM, active compounds read high;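 also: higher means compound restores mutant binding toward wildtype level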

Percent response, inactive:
C=CCN(CC=C)S(=O)(=O)c1ccc(C(=O)Nc2sc3c(c2C(N)=O)CCCCC3)cc1 1%
O=C(c1ccc(Br)o1)N(c1ccccn1)C1CCCCC1 3%
O=C(CCCO)N/N=C/c1cc(Br)ccc1O -1%
O=c1c(/C=N/O)coc2ccc(Cl)cc12 -2%
CC1CCN(C2=NC(=O)/C(=C/c3cn[nH]c3-c3ccccc3)S2)CC1 -9%
CN1CCN(/N=C/c2ccc(C#N)cc2)CC1 -4%
CN(C)CCCN(C(=O)COc1ccccc1)c1nc2c(Cl)cccc2s1 18%
COCCN1C=C2C(=O)C(C)(OC(=O)C3CCCC3)C(=O)C=C2C=C1c1ccsc1 (stereo not drawn) -2%
O=C(CN1C(=O)c2cccnc2Oc2ccc(Cl)cc21)Nc1ccc(F)cc1 1%
Cc1ccccc1-c1ccc(Nc2ccc(C(=O)N3CCOCC3)cc2)nn1 4%
Cc1cccc(OCC(O)CN2CCN(CCN3C(=O)c4cccc5cccc(c45)C3=O)CC2)c1C (stereo not drawn) 3%
Cn1c(SCc2nc3ccccc3s2)nnc1-c1ccc2c(c1)OCO2 0%
CCN(CC)CCCNC(=O)c1ccc2c(=O)n(Cc3ccc4c(c3)OCO4)c(=S)[nH]c2c1 7%
CN(CC(=O)Nc1cccc(F)c1)CC(=O)Nc1cccc([N+](=O)[O-])c1 -3%
CCCCN1C(=O)/C(=C(/C#N)C(N)=O)c2ccccc21 -2%
C=CCN1C=C2C(=O)C(C)(OC(=O)CCc3ccccc3)C(=O)C=C2C=C1c1ccc(C#N)cc1 (stereo not drawn) -1%
C[N+](C)(C)CCNC(=O)c1c(O)c2c([nH]c1=O)CCCC2 -3%
CC(=O)Nc1ccc(N2CCOCC2)c(C(=O)Nc2cccc(C)c2)c1 3%
CN(C)CCCNC(=S)N1CCN(c2nc(-c3ccccc3)cs2)CC1 14%
CCOC(=O)c1cc2c(nc1NC(=S)Nc1ccccc1)CC(C)(CC)OC2 (stereo not drawn) -4%
O=C(OCC1O[C@@H](OC(=O)c2cc(O)c(O)c(O)c2)[C@@H](OC(=O)c2cc(O)c(O)c(O)c2)[C@@H](OC(=O)c2cc(O)c(O)c(O)c2)[C@@H]1OC(=O)c1cc(O)c(O)c(O)c1)c1cc(O)c(O)c(O)c1 (stereo partly drawn) -34%
Cc1cnc(NC(=O)Cn2cnc3c2c(=O)n(C)c(=O)n3C)s1 -16%
COC(=O)c1nc2n(n1)C(c1ccc([N+](=O)[O-])cc1)C(C(=O)Nc1ccc(Cl)cc1)=C(C)N2 (stereo not drawn) 2%
COc1ccc(CC(=O)N2N=C(C)CC2(O)C(F)(F)F)cc1 (stereo not drawn) -3%
Cc1nn(-c2ccccc2)c(C)c1NC(=O)CCl -2%
Cc1c(-c2ccccc2)cn2c1-c1ccc(C)n1CC2 0%
CCCN(CCC)c1nc2c(C)cccn2c(=O)c1/C=C1/SC(=S)N(Cc2ccco2)C1=O -17%
O=C(O)c1cccnc1NC1CCCC1 13%
CCCc1nnc(SCC(=O)N2C(C)CCCC2C)n1CC (stereo not drawn) 10%
C/C=C/c1ccc(OCCCCN2CCC(C)CC2)c(OC)c1 4%
CNC(C)C#Cc1ccc2sc3cc(OC)c(OC)cc3c(=O)c2c1 (stereo not drawn) 16%
Cc1cc(C(=O)OCC(=O)N2c3ccccc3NC(=O)C2(C)C)c(C)n1-c1ccccc1 1%
Cc1ccc(NC(=O)COc2ccc(-n3ccnc3)cc2)cc1Cl 21%
Cc1ccc(C(=O)NC(=S)Nc2ccc3[nH]c(=O)[nH]c3c2)cc1C 4%
O=C1Nc2ccc(Br)cc2/C1=N/N=C/C1=C(N2CCOCC2)C(=C\c2ccccc2)/CC1 -20%
C#CCOCCOCCOCCNc1nc(N2CCN(C(=O)[C@H](CCCCN)n3cc([C@@H](N)C(C)CC)nn3)CC2)nc(N2CCN(C(=O)[C@H](Cc3ccc(O)cc3)n3cc([C@@H](N)C(C)CC)nn3)CC2)n1 (stereo partly drawn) 52%
COc1ccc(S(=O)(=O)Nc2ccc3oc(C)c(C(C)=O)c3c2)cc1 -3%
O=C(Cc1cccs1)N/N=C/c1ccc(OCc2ccccc2)cc1 3%
N#C/C(=C\C1=C(N2CCOCC2)C(=C\c2ccccc2)/CC1)C(=O)Nc1ccccc1F -38%
Cc1cc(C)nc(-n2ncc3c2CC(c2ccc(C(C)C)cc2)CC3=O)n1 (stereo not drawn) 0%
Cc1ccc(Nc2nc(CSc3nnc(-c4ccncc4)n3-c3ccccc3C)cs2)cc1 1%
COc1ccc(N2CCN(Cc3nnc(-c4ccccc4)o3)CC2)cc1 -5%
Cc1nc(N=C(N)N)nc2c(C)cccc12 10%
Cn1c(=NC(=O)CSCC(=O)N2CCOCC2)sc2ccccc21 -15%
Cc1cc(C)c(NC(=O)C[N+](C)(C)CC(O)COc2cccc3ccccc23)c(C)c1 (stereo not drawn) 35%
CCCCn1c(SCC(=O)NCCc2ccc(OC)c(OC)c2)nc2c1c(=O)n(C)c(=O)n2C 0%
CCOc1cc(C(=O)OCC(=O)Nc2cccc(C)c2)ccc1OCC(=O)N1CCOCC1 0%
COc1ccccc1N1CCN(CCCCOc2ccc(F)cc2)CC1 0%
Cc1ccc(S(=O)(=O)NC(=O)N2CCCC(C)(C)C2)cc1 -1%
O=C(O)c1cc(Cl)c(Cl)cc1C(=O)Nc1cccc2ncccc12 -2%
COc1ccc(-c2[nH]ncc2CN(C)Cc2c(C)n[nH]c2C)c(OC)c1 11%
CCN1CCN(c2nc(Nc3cc(OC)ccc3OC)nc(Nc3cc(OC)ccc3OC)n2)CC1 25%
C=CCn1c(=S)sc2c(=O)[nH]c(C)nc21 1%
O=C(NC1CCN(Cc2ccccc2)CC1)c1cc(Br)c(Br)[nH]1 18%
CC(=O)Nc1ccc(-c2nc3ccccc3o2)cc1 -2%
Cc1c(C#N)c2ncn(CC#N)c(=O)c2n1-c1ccccc1 -7%
O=C(NCC1CCCCC1)c1cc(S(=O)(=O)N2CCCCC2)ccc1N1CCOCC1 -16%
COc1cc(/C=C2\SC(=S)N(Nc3ncc(C(F)(F)F)cc3Cl)C2=O)cc(OC)c1OC -10%
